Assay results as given in PubChem BioAssay (Tox21).
Inconclusive results are not listed. Calls of active or inactive are those of the source. Unless noted, calls follow the shape of the dose curve; as a rule, active = well fitted curve in the direction sought with a large enough effect in the repeat runs; inconclusive = weak or mixed curves; inactive = no such curve, though single readings can be large; an effect the other way counts as inactive or inconclusive.

What was measured:
[1] = qHTS assay for small molecule agonists of the p53 signaling pathway (AID 651631; calls by dose curve; also: nearly all actives have a fitted effect of over 15% in size)
Summary of the method: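 Beta-lactamase reporter activity under p53 response elements was quantified in HCT-116 cells by FRET fluorescence, following 16 h incubation with test compounds at 37 °C and 2 h substrate development at room temperature.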

[2] = qHTS assay for small molecules that induce genotoxicity in human embryonic kidney cells expressing luciferase-tagged ATAD5 (AID 651632); also: nearly all actives have a fitted effect of over 15% in size; also: potency is read from the fitted curve at half-maximal effect
Summary of the method: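 A rise in luciferase signal from ATAD5-tagged HEK293T cells marks genetic stress. Cells were exposed to compounds for 16 hr at 37C, 5% CO2, then luciferase was quantified after a 30 min room-temperature incubation with Amplite.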

[3] = qHTS assay for small molecule agonists of the p53 signaling pathway - cell viability (AID 651633; calls by dose curve;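 also: p53RE-bla HCT reporter cells with a stable beta-lactamase p53 reporter; series mostly up to about 83 µM; nearly all actives have a fitted effect of over 30% in size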)
Summary of the method: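 p53RE-bla cells were treated with compound for 16 hours at 37 C. Cytotoxicity was then measured as CellTiter-Glo luminescence after 30 min at room temperature.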

[4] = qHTS assay for small molecules that induce genotoxicity in human embryonic kidney cells expressing luciferase-tagged ATAD5 - cell viability (AID 651634; calls by dose curve; also: nearly all actives have a fitted effect of over 25% in size)
Summary of the method: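 Cytotoxicity counter-readout: after 15.5 hr compound treatment at 37C, live-cell protease activity in ATAD5-luciferase HEK293T cells measured by CellTiter-Fluor fluorescence, 30 min development at 37C.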

[5] = qHTS assay for small molecule disruptors of the mitochondrial membrane potential - cell viability (AID 720634; calls by dose curve;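 also: human HepG2 liver cancer cells; series mostly up to about 83 µM; nearly all actives have a fitted effect of over 20% in size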)
Summary of the method: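 Cytotoxicity was quantified from ATP content by CellTiter-Glo luminescence in the same wells as the MMP dye read-out. HepG2 (2,000 cells/well) were plated overnight and exposed to compounds for 1 hr at 37 C.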

[6] = qHTS assay for small molecule disruptors of the mitochondrial membrane potential (AID 720635); also: potency is read from the fitted curve at half-maximal effect
Summary of the method: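 HepG2 cells exposed to compound 1 hr at 37C, then Mito-MPS dye 30 min. Ratio read of aggregate (540/590 nm) versus monomer (490/535 nm) fluorescence.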

[7] = qHTS assay to test for compound auto fluorescence at 590 nm (red) in HepG2 cells (AID 720674)
Summary of the method: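 HepG2 cells, 2,000 per well in MEM with 10% FBS, attached overnight at 37 C, then got 23 nL compound or DMSO. After 1 hr at 37 C, 5% CO2, red fluorescence was read at 540/590 nm against Rose Bengal sodium as reference.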

[8] = qHTS assay to test for compound auto fluorescence at 535 nm (green) in HepG2 cells (AID 720675)
[9] = qHTS assay to test for compound auto fluorescence at 590 nm (red) in HEK293 cells (AID 720679)
Summary of the method: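 Intensity at 540nm excitation and 590nm emission is reported as Rose Bengal sodium-equivalent autofluorescence. Measurements followed overnight exposure (37C, 5% CO2) of HEK293 cells, 2,000 per well, to 23 nL compound.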

[10] = qHTS assay to test for compound auto fluorescence at 460 nm (blue) in HEK293 cells (AID 720678)
Summary of the method: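 HEK293, 2,000 cells/well, 10% dialyzed FBS; attach 4-5 hr 37C; pin compound or DMSO; o/n 37C/5% CO2; fluorescence 405/460 nm; triamterene-equivalent units.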
% is scaled to controls: 0 for no effect and ±100 for the full control effect.

NC(=O)c1ncn([C@@H]2O[C@H](CO)[C@@H](O)[C@H]2O)c1N
inactive: Potency [1] | Potency [2] | Potency [3] | Potency [4] | Potency [5] | Potency [6] | outcome [7] | outcome [8] | outcome [9]

CCCCCCOC(=O)c1ccccc1O
inactive: Potency [1] | Potency [2] | Potency [3] | Potency [4] | Potency [5] | outcome [7] | outcome [8] | Potency [10] | outcome [9]

COc1ccc(N=[N+]([O-])c2ccc(OC)cc2)cc1
active: Potency [2] 0.136 µM | Potency [6] 27 µM
inactive: Potency [1] | Potency [3] | Potency [4] | outcome [7] | outcome [8] | Potency [10] | outcome [9]

COc1cc(O)cc(O)c1
inactive: Potency [1] | Potency [2] | Potency [3] | Potency [4] | Potency [5] | outcome [7] | outcome [8] | Potency [10] | outcome [9]

C=CC(=O)OCCCCCC
inactive: Potency [1] | Potency [2] | Potency [3] | Potency [4] | Potency [5] | outcome [7] | outcome [8] | Potency [10] | outcome [9]

CCOC(=O)Nc1ccc2c(c1)N(C(=O)CCN1CCOCC1)c1ccccc1S2
inactive: Potency [1] | Potency [2] | Potency [3] | Potency [4] | Potency [5] | fluorescence, relative to Rose Bengal [7] 0.181% [at 18.6 µM] | fluorescence, % of fluorescein control [8] 0.0633% [at 18.6 µM] | fluorescence, % of triamterene [10] -0.0312% [at 18.6 µM] | fluorescence, % of fluorescent control [9] 0.108% [at 18.6 µM]

CC(C)COC(=O)c1ccccc1O
inactive: Potency [1] | Potency [2] | Potency [3] | Potency [4] | Potency [5] | outcome [7] | outcome [8] | Potency [10] | outcome [9]

CCCCN(CCO)CCO
inactive: Potency [1] | Potency [2] | Potency [3] | Potency [4] | Potency [5] | outcome [7] | outcome [8] | Potency [10] | outcome [9]

CCc1cc(S(=O)(=O)O)c2cc(C(C)C)cccc1-2
inactive: Potency [1] | Potency [2] | Potency [3] | Potency [4] | Potency [5] | outcome [7] | outcome [8] | Potency [10] | outcome [9]

CCN1CCCC1CNC(=O)c1cc(S(N)(=O)=O)ccc1OC (stereo not given)
inactive: Potency [1] | Potency [2] | Potency [3] | Potency [4] | Potency [5] | outcome [7] | outcome [8] | Potency [10] | outcome [9]

CC(C)(O)c1ccccc1
inactive: Potency [1] | Potency [2] | Potency [3] | Potency [4] | Potency [5] | outcome [7] | outcome [8] | Potency [10] | outcome [9]

CC(C)[C@H](N)C(=O)OCCOCn1cnc2c(=O)[nH]c(N)nc21
inactive: Potency [1] | Potency [2] | Potency [3] | Potency [4] | Potency [5] | outcome [7] | outcome [8] | Potency [10] | outcome [9]

OCc1ccccn1
inactive: Potency [1] | Potency [2] | Potency [3] | Potency [4] | Potency [5] | outcome [7] | outcome [8] | Potency [10] | outcome [9]

NCCN1CCNC1=O
inactive: Potency [1] | Potency [2] | Potency [3] | Potency [4] | Potency [5] | outcome [7] | outcome [8] | outcome [9]

NC(=O)CCCCC1CCSS1 (stereo not given)
inactive: Potency [1] | Potency [2] | Potency [3] | Potency [4] | Potency [5] | outcome [7] | outcome [8] | outcome [9]

CCn1cc(C(=O)O)c(=O)c2cc(F)c(N3CCN(C)CC3)cc21
inactive: Potency [1] | Potency [2] | Potency [3] | Potency [4] | Potency [5] | outcome [7] | outcome [8] | Potency [10] | outcome [9]

C=C(C)[C@H]1CC=C(C)CC1
inactive: Potency [1] | Potency [2] | Potency [3] | Potency [4] | outcome [7] | outcome [8] | Potency [10] | outcome [9]

CCCCNc1ccccc1
inactive: Potency [1] | Potency [2] | Potency [3] | Potency [4] | Potency [5] | outcome [7] | outcome [8] | Potency [10] | outcome [9]

C1COCCO1
inactive: Potency [1] | Potency [2] | Potency [3] | Potency [4] | outcome [7] | outcome [8] | Potency [10] | outcome [9]

CC/C=C\CCCCO
inactive: Potency [1] | Potency [2] | Potency [3] | Potency [4] | Potency [5] | outcome [7] | outcome [8] | outcome [9]

CN1[C@@H]2CC[C@H]1CC(NC(=O)n1c(=O)[nH]c3ccccc31)C2 (stereo not given in full)
inactive: Potency [1] | Potency [2] | Potency [3] | Potency [4] | Potency [5] | outcome [7] | outcome [8] | Potency [10] | outcome [9]

CCC(=O)c1cccc(Cl)c1
inactive: Potency [1] | Potency [2] | Potency [3] | Potency [4] | Potency [5] | outcome [7] | outcome [8] | outcome [9]

C=C(C)C(=O)NCCCN(C)C
inactive: Potency [1] | Potency [2] | Potency [3] | Potency [4] | Potency [5] | outcome [7] | outcome [8] | Potency [10] | outcome [9]

[O-][N+](=Nc1ccccc1)c1ccccc1
inactive: Potency [1] | Potency [2] | Potency [3] | Potency [4] | Potency [5] | outcome [7] | outcome [8] | Potency [10] | outcome [9]
